According to the supplement of paper PMC13380429:

Tested on: Vero E6 infected with SARS-CoV-2
Test: inhibition of SARS-CoV-2 cytopathic effect; higher = more antiviral protection, active = above 15
Settings: 48 h

Measured: inhibition of SARS-CoV-2 cytopathic effect

CCc1ccc(CCOc2ccc(CC3SC(=O)NC3=O)cc2)nc1 (stereo not given) [pioglitazone]
inactive: 1 nM -1.62% | 8.33 nM 1.34% | 100 nM 1.49% | 833.33 nM -8.11% | 10000 nM 1.27%

NCCNc1ccc(NCCN)c2c1C(=O)c1ccncc1C2=O [pixantrone]
inactive: 1 nM -1.68% | 8.33 nM 0.16% | 100 nM -1.63% | 833.33 nM 1.22% | 10000 nM 1.13%

CC(=O)OCC(=O)[C@@]1(O)CC[C@H]2[C@@H]3CCC4=CC(=O)CC[C@]4(C)[C@H]3C(=O)C[C@@]21C [cortisone-acetate]
inactive: 1 nM -0.91% | 8.33 nM -1.31% | 100 nM -1.03% | 833.33 nM 0.49% | 10000 nM 0.27%

CCNC(=O)CC[C@H](N)C(=O)O [L-theanine]
inactive: 1 nM -2.94% | 8.33 nM -3.55% | 100 nM -3.29% | 833.33 nM -0.63% | 10000 nM -0.81%

Nc1ncnc2c1ncn2[C@@H]1O[C@H](CO)C[C@H]1O [cordycepin]
inactive: 1 nM -1.1% | 8.33 nM 0.92% | 100 nM 1.03% | 833.33 nM -0.81% | 10000 nM -3.28%

CN(C)CCOC(=O)C(c1ccccc1)C1(O)CCCC1 (stereo not given) [cyclopentolate]
inactive: 1 nM -1.73% | 8.33 nM 1.59% | 100 nM -2.5% | 833.33 nM -0.18% | 10000 nM -1.17%

CCCCCCCCCCC(O)C1C=CC2C(=O)N(c3ccccc3)C(=O)C2N1Nc1ccc([N+](=O)[O-])cc1 (stereo not given)
inactive: 1 nM 0.91% | 8.33 nM 0.89% | 100 nM 1.56% | 833.33 nM 4.49% | 10000 nM 8.83%
